Screening data deposited in PubChem BioAssay by The Scripps Research Institute Molecular Screening Center.
An excerpt weighted towards active compounds, which were near 1.1% of everything screened.
HTR5A inv ctr: HTR5A inverse agonists in luminescence cell assay, primary screen, counter-screen for OPRM1-OPRD1 heterodimer inverse agonist project, full-deck HTS; 5-hydroxytryptamine receptor 5A (Homo sapiens), P47898; HTR5A cell line, inverse agonism; inhibition, % at 9.3 µM; 340,000 tested, 0.083% active; AID 504634, 2011; in the data active = inhibition mostly above about 23%, no sharp cut-off; inactive = mostly below about 18%
HTR5A ag ctr: HTR5A agonists in luminescence cell assay, primary screen, counter-screen for OPRM1-OPRD1 heterodimer agonist project, full-deck HTS. AID 504692, 2011. cell-based. 5-hydroxytryptamine receptor 5A (Homo sapiens), P47898. 340,000 tested, 0.61% active. activation, % at 9.3 µM; in the data active = activation mostly above about 9.5%, no sharp cut-off; inactive = mostly below about 7.6%
OPRM1-OPRD1 inv: inverse agonists of MOR-DOR heterodimerization, primary screen, cell-based, luminescence. Mu-type opioid receptor (Homo sapiens) + Delta-type opioid receptor (Homo sapiens), …. cell-based MOR-DOR heterodimer luminescence, inverse agonism. inhibition, % at 9.3 µM. 340,000 tested, 0.21% active. AID 504357, 2011; in the data active = inhibition above about 22%, passing the limit was not always enough
Target sequence (P35372 whole entry, looked up): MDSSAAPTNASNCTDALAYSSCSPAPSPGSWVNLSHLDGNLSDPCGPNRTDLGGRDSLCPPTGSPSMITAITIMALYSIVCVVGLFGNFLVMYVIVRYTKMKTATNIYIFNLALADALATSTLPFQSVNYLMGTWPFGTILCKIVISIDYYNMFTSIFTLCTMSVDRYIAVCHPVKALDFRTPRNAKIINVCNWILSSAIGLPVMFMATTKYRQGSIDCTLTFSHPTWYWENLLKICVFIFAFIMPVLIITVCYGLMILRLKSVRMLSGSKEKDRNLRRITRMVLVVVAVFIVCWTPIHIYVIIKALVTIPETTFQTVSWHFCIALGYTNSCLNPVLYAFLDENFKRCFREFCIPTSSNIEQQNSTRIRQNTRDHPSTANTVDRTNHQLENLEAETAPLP
Target sequence (P41143 whole entry, looked up): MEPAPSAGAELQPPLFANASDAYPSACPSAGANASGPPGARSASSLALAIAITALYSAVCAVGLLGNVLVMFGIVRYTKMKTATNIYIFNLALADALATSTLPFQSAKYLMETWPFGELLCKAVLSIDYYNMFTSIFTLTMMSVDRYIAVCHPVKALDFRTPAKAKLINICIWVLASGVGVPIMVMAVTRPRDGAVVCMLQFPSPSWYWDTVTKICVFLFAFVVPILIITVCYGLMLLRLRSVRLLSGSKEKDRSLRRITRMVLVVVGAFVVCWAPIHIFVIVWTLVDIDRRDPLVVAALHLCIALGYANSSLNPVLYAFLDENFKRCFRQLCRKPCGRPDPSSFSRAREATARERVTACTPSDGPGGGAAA
MOR-DOR ag: agonists of OPRM1-OPRD1 heterodimerization, primary screen, cell-based, luminescence; AID 504326, 2011; 340,000 tested, 0.3% active; cells; Mu-type opioid receptor (Homo sapiens) + Delta-type opioid receptor (Homo sapiens), …; activation, % at 9.3 µM; in the data active = activation above about 18%
OPRM1-D1 inv cf: inverse agonists of MOR-DOR heterodimerization, confirmation, cell-based, luminescence; 580 tested, 20% active; shares compounds with OPRM1-OPRD1 inv; cells expressing OPRM1/OPRD1 heterodimer; AID 504900, 2011; inhibition, % at 9.3 µM; in the data active = inhibition above about 32%
HTR5A inv ctr2: HTR5A inverse agonists, counter-screen for OPRM1-OPRD1 inverse agonist project, cell-based, luminescence; HTR5A-expressing cells, inverse agonism; AID 504914, 2011; 580 tested, under 10 active; shares compounds with OPRM1-OPRD1 inv; inhibition, % at 9.3 µM; call rule not given here
Numbers stand for hits; n = inactive; x = no result given.

SMILES	HTR5A inv ctr	HTR5A ag ctr	OPRM1-OPRD1 inv	MOR-DOR ag	OPRM1-D1 inv cf	HTR5A inv ctr2
CCc1ccc(CNC(=O)C2CCN(S(=O)(=O)N3CCC(C)CC3)CC2)cc1	n	n	n	n	x	x
Cn1c(SSc2ccc(-c3cccnc3)n2C)ccc1-c1cccnc1	n	n	41	n	n	n
CCn1c(-c2ccccc2)c[nH]c1=S	n	n	n	n	x	x
CCN(C[C@H]1N[C@@](CC)(C(=O)OC)[C@H]2C(=O)N(Cc3ccccc3)C(=O)[C@@H]12)S(=O)(=O)c1ccc(-c2ccccc2)cc1	n	n	n	n	x	x
CCCCn1c(N)c(N(CCOC)C(=O)c2ccc(Cl)c(S(=O)(=O)N3CCCCC3)c2)c(=O)[nH]c1=O	n	n	n	n	x	x
COc1ccc(C/C(N)=N/OC(=O)c2ccc(Cl)cc2)cc1	n	n	n	n	x	x
CCOc1ccc(S(=O)(=O)N2CCCCC2)cc1NC(=O)CN1C(=O)NC(C)(C2CC2)C1=O (stereo not drawn)	n	n	n	n	x	x
O=C(C1CCN(S(=O)(=O)c2ccc(-n3cnnn3)cc2)CC1)N1CCCCC1	n	n	n	n	x	x
Cc1cc(C(=O)NNc2ccc(C)c(C)c2)no1	n	n	58	n	n	n
Clc1ccccc1CSc1cc2c(nn1)-c1ccccc1CC2	n	n	n	n	x	x
Cc1cccc(C(=O)NCC(c2ccco2)N(C)C)c1 (stereo not drawn)	n	n	n	n	x	x
CCOc1ccc(N=C2C(=O)N(CN3CCOCC3)c3ccccc32)cc1	n	n	67	n	49	n
COc1ccccc1N(/N=C1\Sc2ccccc2C1=O)C(C)=O	n	n	75.4	n	n	n
COc1ccc(NC(=O)c2ccco2)cc1S(=O)(=O)N1CCOCC1	n	n	n	n	x	x
CN(C)CCC(=O)N1C/C(=C/c2ccccc2)C(=O)/C(=C\c2ccccc2)C1	n	n	43	n	n	n
O=C(Cc1ccccc1)NNc1ccc2ccccc2c1	n	n	33	n	n	n
CCc1ccc2c(c1)C(=O)c1ccccc1C2=O	n	n	n	n	x	x
CC(NC(=O)CCc1c[nH]c2ccccc12)c1ccccc1 (stereo not drawn)	n	n	n	n	x	x
Fc1ccc(NC(=S)Nc2nccs2)cc1	n	n	29	n	n	n
C=CCn1c(=O)c2c(nc3n2CC(C)CN3c2cccc(OC)c2)n(C)c1=O (stereo not drawn)	n	n	35.6	n	n	n
Cn1c(=O)[nH]c(=O)c2c1nc(N1CCNCC1)n2Cc1cccc2ccccc12	n	n	38	n	n	n
Cc1ccc(C(=O)NCC(=O)OCC(=O)c2ccc(C)c([N+](=O)[O-])c2)cc1	n	n	51	n	42	n
Cc1ccc(NNC(=O)C(=O)N2CCCCC2)cc1	n	n	28	n	n	n
c1ccc(Cn2c(Sc3nnnn3-c3ccccc3)nnc2-c2ccccc2)cc1	n	n	n	n	x	x
O=C(Cc1ccc(F)cc1)OCC(=O)c1cc2ccccc2o1	n	n	48	n	n	n
SMILES	HTR5A inv ctr	HTR5A ag ctr	OPRM1-OPRD1 inv	MOR-DOR ag	OPRM1-D1 inv cf	HTR5A inv ctr2
CC(C)Oc1cccc(C(=O)N/N=C/c2ccoc2)c1	n	n	n	n	x	x
CC(=O)N(/N=C1\Sc2ccccc2C1=O)c1cccc(C)c1	n	n	53	n	44	n
CN(C)S(=O)(=O)c1ccc(/C(O)=C2/C(=O)C(=O)N(Cc3cccnc3)C2c2cccs2)cc1 (stereo not drawn)	n	n	39.5	n	n	n
CNC(=S)NNC(=O)c1sc2cc(C(F)(F)F)cnc2c1-c1ccccn1	n	n	31	n	n	n
CCCCNC(=O)O[C@@H]1C[C@H]2CCCC(=O)N3CC[C@@H](C1)[C@@H]23	n	n	n	n	x	x
Cc1ccc2c(c1)C(=O)C(=O)N2c1ccc(Cl)cc1	n	n	58	n	n	n
CC(NC(=O)COc1ccccc1)C(=O)OCC(=O)c1cc2ccccc2o1 (stereo not drawn)	n	n	71	n	n	n
CC(C)(C)c1nnc(NC(=S)Nc2ccccc2)s1	n	n	38	n	n	n
O=C1Nc2ccc(F)cc2C12Nc1ccccc1-c1nnc(SCc3ccccc3Cl)nc1O2 (stereo not drawn)	n	n	77.6	n	55.8	n
Cc1cc(O)c(/C=N/Nc2ccc(Cl)cc2)c(=O)o1	n	n	46	n	n	n
CCC(C)c1ccccc1O (stereo not drawn)	n	n	n	n	x	x
Cc1ccc(N(CC(=O)Nc2c(C)n(C)n(-c3ccccc3)c2=O)S(C)(=O)=O)c(C)c1	n	n	n	n	x	x
O=C(COC(=O)c1ccc(CO)cc1)c1ccc(S(=O)(=O)N2CCCCC2)cc1	n	n	38.4	n	n	n
CCOC(=O)C1Oc2ccccc2C(C(=O)OC)=C1C(=O)OC (stereo not drawn)	n	n	40	n	n	n
O=C(Cc1ccccc1)NCC(=O)OCC(=O)c1ccc(Cl)c([N+](=O)[O-])c1	n	n	90	n	70	n
CC(C)C(=O)Nc1nnc(NC(=S)Nc2ccccc2)s1	n	n	36	n	34	n
S=C(Nc1ccccc1)Nc1nccs1	n	n	33	n	n	n
CCCCNC(=O)Cc1c(O)c2ccccc2[nH]c1=O	n	n	n	n	x	x
c1ccc2c(c1)CCCN2Cc1nnnn1CC1CCCO1 (stereo not drawn)	n	n	n	n	x	x
O=[N+]([O-])c1cccc(N/N=C/c2cc([N+](=O)[O-])ccc2O)c1	n	n	n	n	x	x
COc1ccc(CC(=O)NCc2n[nH]c(=S)n2C)cc1	n	n	n	n	x	x
COc1ccc(C(=O)COC(=O)/C=C/c2ccco2)cc1F	n	n	n	n	x	x
CSC1=C(C#N)C(c2ccccc2Cl)C2=C(N1)c1ccccc1C2=O (stereo not drawn)	n	n	n	n	x	x
CCN(CC)C(CNC(=O)CSc1nnnn1-c1ccc(C)c(C)c1)c1ccco1 (stereo not drawn)	n	n	n	n	x	x
COc1ccc(N=Cc2[nH]c3ccccc3c2O)cc1	n	n	30	n	n	n
CC1CCCCN1CCNC(=O)C1CCN(S(=O)(=O)N2CCCCC2)CC1 (stereo not drawn)	n	n	13	n	n	n
CCC1=C/C(=C/N(C)c2ccccc2)C(=O)S1	n	n	n	n	x	x
Cc1ccc(NC(=S)NNc2ncc(C(F)(F)F)cc2Cl)c(C)c1	n	n	49	n	n	n
CCOC(=O)CN1C(=O)C(Sc2n[nH]c(-c3cccc(C)c3)n2)CCc2ccccc21 (stereo not drawn)	n	n	n	n	x	x
